# Assays:
# Test in all cases: DAPPL (digital affinity profiling via proximity ligation, sequencing); 10 mM Tris-HCl pH 7.5, 50 mM NaCl, 1 mM DTT, 4% glycerol, room temperature, 30 min; GST-TFs on glutathione beads, 16-mer random dsDNA library, 0.1% formaldehyde crosslink after washing; high values mean tight binding
# Conditions in all cases: protein: recombinant; tags: N-terminal GST; dsDNA, one strand shown
# [1] = molecular target: T1, FLI1 (Homo sapiens, UniProt Q01543 1-452)
# T1 sequence: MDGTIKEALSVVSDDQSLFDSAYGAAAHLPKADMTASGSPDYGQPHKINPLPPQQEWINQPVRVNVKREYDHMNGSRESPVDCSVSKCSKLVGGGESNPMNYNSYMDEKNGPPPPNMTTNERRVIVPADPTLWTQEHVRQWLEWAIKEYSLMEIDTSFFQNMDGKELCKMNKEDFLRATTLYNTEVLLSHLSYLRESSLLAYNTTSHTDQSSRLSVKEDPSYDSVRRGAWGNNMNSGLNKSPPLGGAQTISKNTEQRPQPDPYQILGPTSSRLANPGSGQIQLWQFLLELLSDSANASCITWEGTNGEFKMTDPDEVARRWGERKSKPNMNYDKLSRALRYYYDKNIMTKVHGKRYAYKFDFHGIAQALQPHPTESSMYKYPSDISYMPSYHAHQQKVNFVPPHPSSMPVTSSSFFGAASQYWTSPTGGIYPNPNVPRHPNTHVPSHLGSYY
# Procedure, shortened: (§1)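 Human transcription factors carrying a GST fusion were produced in yeast, bound to glutathione beads, tagged with DNA barcodes and pooled together with a tag-only sample. Each pool was held with 200 nmole of a random double-stranded 16-mer DNA library in Tris/NaCl/DTT/glycerol buffer for 30 min at room temperature, then washed, crosslinked in 0.1% formaldehyde, proximity-ligated with BsaI/T4 ligase (1 h, 37 °C), PCR-amplified and sequenced on an Illumina NextSeq500. Binding signal is the read frequency of each hexamer for a given factor divided by its frequency in the tag-only sample.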
# [2] = molecular target: T2, ELK1 (Homo sapiens, UniProt P19419 1-428)
# T2 sequence: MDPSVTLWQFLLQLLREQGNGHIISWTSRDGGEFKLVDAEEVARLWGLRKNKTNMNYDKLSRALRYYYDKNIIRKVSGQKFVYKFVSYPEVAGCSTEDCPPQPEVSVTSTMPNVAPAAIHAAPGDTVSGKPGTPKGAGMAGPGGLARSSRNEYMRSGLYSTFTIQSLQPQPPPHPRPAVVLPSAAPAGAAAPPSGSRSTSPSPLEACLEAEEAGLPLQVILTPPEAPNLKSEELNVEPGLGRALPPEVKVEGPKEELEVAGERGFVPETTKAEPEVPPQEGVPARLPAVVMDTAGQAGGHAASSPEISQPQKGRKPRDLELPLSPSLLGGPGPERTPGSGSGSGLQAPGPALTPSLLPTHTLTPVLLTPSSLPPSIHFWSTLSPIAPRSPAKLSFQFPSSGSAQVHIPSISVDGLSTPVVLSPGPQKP
# Procedure, shortened: as §1
# [3] = molecular target: T3, GABPA (Homo sapiens, UniProt Q06546 1-454)
# T3 sequence: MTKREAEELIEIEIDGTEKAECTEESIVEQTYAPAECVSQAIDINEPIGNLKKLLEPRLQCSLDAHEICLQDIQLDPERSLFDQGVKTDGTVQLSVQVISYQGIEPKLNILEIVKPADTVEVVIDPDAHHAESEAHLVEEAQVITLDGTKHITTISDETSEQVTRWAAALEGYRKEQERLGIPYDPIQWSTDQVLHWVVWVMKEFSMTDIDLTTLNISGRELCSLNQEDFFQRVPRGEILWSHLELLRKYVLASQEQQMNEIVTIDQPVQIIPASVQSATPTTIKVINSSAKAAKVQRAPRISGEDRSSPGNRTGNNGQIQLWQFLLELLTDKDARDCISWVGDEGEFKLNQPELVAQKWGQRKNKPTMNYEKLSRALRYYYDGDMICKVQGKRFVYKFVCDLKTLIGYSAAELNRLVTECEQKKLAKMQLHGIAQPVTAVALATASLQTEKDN
# Procedure, shortened: as §1
# [4] = molecular target: T4, ERG (Homo sapiens, UniProt P11308 1-479)
# T4 sequence: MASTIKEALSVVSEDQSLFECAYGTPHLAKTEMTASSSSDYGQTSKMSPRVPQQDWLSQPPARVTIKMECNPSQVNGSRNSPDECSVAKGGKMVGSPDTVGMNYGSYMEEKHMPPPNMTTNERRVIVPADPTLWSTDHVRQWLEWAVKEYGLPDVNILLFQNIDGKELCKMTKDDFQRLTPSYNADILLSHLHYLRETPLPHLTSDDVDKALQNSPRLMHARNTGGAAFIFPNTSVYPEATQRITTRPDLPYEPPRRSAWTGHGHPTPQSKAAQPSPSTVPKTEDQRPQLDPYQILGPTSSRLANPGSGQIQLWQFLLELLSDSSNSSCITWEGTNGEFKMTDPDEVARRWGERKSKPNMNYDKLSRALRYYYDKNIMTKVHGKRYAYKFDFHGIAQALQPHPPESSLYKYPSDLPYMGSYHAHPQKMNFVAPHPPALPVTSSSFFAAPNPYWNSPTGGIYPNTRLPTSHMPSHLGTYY
# Procedure, shortened: as §1
# [5] = molecular target: ELF1 (Homo sapiens, UniProt P32519 1-619)
# ELF1, sequence (P32519 whole entry): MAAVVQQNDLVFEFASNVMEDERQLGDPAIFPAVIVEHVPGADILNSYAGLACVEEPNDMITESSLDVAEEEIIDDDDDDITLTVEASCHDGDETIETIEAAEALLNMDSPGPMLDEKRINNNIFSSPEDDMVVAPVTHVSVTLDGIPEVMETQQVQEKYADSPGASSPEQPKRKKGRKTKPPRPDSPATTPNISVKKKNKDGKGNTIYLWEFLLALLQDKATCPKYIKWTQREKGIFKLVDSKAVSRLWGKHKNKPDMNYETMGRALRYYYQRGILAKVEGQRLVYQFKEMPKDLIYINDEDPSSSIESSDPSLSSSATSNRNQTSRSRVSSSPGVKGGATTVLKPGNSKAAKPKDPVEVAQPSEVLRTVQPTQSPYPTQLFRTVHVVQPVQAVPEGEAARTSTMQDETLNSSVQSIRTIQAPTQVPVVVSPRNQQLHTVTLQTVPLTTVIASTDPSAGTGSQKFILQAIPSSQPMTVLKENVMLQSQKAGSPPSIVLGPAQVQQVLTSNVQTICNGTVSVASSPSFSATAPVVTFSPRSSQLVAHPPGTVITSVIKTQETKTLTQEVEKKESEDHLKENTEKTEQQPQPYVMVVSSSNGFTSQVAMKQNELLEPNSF
# Procedure, shortened: as §1
# [6] = molecular target: SPI1 (Homo sapiens, UniProt P17947 1-270)
# Procedure, shortened: as §1
# [7] = molecular target: SPIB (Homo sapiens, UniProt Q01892 1-262)
# SPIB, sequence (Q01892 whole entry): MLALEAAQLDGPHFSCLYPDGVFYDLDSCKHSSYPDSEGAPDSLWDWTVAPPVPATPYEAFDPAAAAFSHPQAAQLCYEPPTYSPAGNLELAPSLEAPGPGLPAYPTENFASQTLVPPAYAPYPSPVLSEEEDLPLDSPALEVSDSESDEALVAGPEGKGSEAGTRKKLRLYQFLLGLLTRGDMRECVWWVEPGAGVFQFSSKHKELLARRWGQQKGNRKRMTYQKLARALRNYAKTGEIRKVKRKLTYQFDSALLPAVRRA
# Procedure, shortened: as §1
# [8] = molecular target: T5, ELK3 (Homo sapiens, UniProt P41970 1-407)
# T5 sequence: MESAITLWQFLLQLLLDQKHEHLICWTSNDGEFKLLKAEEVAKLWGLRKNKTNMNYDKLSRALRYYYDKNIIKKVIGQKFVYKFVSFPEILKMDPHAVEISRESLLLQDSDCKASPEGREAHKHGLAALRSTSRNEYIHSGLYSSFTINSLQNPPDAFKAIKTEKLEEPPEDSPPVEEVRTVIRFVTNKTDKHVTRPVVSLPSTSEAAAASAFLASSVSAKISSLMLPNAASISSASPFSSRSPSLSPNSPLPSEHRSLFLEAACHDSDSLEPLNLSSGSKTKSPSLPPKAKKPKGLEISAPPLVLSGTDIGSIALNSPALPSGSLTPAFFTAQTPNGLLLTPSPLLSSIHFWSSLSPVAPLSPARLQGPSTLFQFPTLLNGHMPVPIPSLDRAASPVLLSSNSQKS
# Procedure, shortened: as §1
# [9] = molecular target: T6, FEV (Homo sapiens, UniProt Q99581 1-238)
# T6 sequence: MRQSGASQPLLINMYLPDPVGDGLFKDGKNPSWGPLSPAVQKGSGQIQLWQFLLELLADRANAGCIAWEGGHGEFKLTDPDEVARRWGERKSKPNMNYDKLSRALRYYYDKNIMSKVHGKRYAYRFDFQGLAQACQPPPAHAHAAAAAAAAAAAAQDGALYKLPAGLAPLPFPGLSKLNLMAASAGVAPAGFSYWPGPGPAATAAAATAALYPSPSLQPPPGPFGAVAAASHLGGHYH
# Procedure, shortened: as §1
# [10] = molecular target: ETV5 (Homo sapiens, UniProt P41161 1-510)
# ETV5, sequence (P41161 whole entry): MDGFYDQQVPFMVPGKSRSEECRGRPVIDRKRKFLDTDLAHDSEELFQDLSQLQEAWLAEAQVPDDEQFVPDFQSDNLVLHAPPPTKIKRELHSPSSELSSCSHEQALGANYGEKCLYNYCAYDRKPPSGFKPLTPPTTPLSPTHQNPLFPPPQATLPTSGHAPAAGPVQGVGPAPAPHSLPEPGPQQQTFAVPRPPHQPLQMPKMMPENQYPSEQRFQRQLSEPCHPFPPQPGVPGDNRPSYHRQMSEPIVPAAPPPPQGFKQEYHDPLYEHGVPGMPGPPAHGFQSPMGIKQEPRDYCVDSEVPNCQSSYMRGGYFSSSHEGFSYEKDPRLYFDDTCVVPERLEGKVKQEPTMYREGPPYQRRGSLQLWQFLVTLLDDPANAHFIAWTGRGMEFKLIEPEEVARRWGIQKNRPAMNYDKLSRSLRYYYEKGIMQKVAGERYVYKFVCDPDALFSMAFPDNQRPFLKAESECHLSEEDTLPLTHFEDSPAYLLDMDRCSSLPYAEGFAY
# Procedure, shortened: as §1
# [11] = molecular target: T7, SPIC (Homo sapiens, UniProt Q8N5J4 1-248)
# T7 sequence: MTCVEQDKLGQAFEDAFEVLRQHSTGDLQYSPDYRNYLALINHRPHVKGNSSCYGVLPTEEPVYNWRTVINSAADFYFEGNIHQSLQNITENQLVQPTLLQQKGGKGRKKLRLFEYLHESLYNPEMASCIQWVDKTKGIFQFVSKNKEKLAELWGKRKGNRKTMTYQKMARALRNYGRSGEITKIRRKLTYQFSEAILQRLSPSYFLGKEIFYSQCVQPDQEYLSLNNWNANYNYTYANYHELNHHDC
# Procedure, shortened: as §1
# [12] = molecular target: ELF4 (Homo sapiens, UniProt Q99607 1-663)
# ELF4, sequence (Q99607 whole entry): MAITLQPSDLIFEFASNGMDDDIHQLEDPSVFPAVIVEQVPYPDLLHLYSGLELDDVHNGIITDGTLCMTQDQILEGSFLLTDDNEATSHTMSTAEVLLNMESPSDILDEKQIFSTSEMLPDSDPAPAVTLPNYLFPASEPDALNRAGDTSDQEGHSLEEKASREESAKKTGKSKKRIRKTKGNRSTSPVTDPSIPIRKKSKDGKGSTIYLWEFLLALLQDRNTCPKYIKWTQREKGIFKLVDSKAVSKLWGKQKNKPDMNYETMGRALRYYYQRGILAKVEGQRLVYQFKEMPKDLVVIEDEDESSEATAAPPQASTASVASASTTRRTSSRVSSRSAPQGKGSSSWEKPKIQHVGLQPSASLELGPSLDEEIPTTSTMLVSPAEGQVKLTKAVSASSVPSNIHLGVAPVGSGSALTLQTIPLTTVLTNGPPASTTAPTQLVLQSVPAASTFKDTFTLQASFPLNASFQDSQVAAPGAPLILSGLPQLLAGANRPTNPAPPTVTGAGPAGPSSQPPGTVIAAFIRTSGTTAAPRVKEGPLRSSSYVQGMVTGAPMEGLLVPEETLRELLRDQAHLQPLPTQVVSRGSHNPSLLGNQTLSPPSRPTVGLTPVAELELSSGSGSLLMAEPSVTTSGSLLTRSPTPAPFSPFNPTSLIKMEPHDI
# Procedure, shortened: as §1
# [13] = molecular target: T8, ELK4 (Homo sapiens, UniProt P28324-2 1-405)
# T8 sequence: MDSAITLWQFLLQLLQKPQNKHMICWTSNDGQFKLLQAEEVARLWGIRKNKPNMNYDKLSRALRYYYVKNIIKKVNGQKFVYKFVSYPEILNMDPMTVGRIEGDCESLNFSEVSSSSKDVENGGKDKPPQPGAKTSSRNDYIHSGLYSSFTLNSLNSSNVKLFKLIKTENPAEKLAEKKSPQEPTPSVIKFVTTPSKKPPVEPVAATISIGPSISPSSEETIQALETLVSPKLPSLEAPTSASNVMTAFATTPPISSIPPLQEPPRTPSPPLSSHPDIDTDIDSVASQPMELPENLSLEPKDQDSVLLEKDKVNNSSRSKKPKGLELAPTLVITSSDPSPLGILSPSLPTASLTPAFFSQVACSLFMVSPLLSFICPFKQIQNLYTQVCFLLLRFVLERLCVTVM
# Procedure, shortened: as §1
# [14] = molecular target: T9, ETV2 (Homo sapiens, UniProt O00321 1-342)
# T9 sequence: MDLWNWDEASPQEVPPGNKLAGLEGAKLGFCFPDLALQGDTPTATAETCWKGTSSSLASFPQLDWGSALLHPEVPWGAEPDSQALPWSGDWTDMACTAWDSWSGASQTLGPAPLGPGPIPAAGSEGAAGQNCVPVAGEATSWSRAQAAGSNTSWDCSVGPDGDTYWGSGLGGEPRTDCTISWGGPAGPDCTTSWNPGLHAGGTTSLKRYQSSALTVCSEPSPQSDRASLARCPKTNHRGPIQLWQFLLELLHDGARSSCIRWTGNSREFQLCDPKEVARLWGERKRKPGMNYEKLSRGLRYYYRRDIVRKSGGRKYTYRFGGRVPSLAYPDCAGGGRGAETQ
# Procedure, shortened: as §1
# [15] = molecular target: ETV1 (Homo sapiens, UniProt P50549 1-477)
# ETV1, sequence (P50549 whole entry): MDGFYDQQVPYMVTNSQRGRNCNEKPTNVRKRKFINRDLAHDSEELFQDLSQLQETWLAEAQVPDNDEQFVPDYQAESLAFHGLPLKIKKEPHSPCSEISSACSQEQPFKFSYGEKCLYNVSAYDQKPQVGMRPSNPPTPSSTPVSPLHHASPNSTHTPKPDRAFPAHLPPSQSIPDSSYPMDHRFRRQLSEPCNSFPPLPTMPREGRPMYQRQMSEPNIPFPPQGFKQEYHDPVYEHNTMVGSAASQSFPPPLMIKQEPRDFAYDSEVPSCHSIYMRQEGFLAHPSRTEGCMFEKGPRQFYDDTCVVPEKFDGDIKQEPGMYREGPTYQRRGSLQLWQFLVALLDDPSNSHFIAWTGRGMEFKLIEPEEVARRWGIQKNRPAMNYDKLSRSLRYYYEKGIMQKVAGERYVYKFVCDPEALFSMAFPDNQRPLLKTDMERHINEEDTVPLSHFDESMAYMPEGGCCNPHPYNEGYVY
# Procedure, shortened: as §1
# [16] = molecular target: T10, EHF (Homo sapiens, UniProt Q9NZC4 1-300)
# T10 sequence: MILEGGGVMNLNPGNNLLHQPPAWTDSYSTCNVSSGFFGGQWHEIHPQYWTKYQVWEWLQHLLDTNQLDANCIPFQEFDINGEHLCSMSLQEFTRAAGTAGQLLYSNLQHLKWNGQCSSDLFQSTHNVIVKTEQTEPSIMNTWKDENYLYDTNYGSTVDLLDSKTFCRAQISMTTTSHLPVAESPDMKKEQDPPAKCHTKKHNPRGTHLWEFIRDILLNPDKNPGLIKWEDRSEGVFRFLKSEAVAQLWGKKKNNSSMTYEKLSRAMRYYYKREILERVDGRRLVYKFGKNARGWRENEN
# Procedure, shortened: as §1
Sequence,binding signal [1],binding signal [2],binding signal [3],binding signal [4],binding signal [5],binding signal [6],binding signal [7],binding signal [8],binding signal [9],binding signal [10],binding signal [11],binding signal [12],binding signal [13],binding signal [14],binding signal [15],binding signal [16]
ACCCTG,"1.05 fold enrichment (6-mer frequency, TF over GST control)","1.09 fold enrichment (6-mer frequency, TF over GST control)","1.06 fold enrichment (6-mer frequency, TF over GST control)","1.05 fold enrichment (6-mer frequency, TF over GST control)","1.13 fold enrichment (6-mer frequency, TF over GST control)","1.05 fold enrichment (6-mer frequency, TF over GST control)","1.09 fold enrichment (6-mer frequency, TF over GST control)","1.24 fold enrichment (6-mer frequency, TF over GST control)","1.02 fold enrichment (6-mer frequency, TF over GST control)","1.01 fold enrichment (6-mer frequency, TF over GST control)","1.1 fold enrichment (6-mer frequency, TF over GST control)","1.16 fold enrichment (6-mer frequency, TF over GST control)","1.18 fold enrichment (6-mer frequency, TF over GST control)","1.05 fold enrichment (6-mer frequency, TF over GST control)","1.09 fold enrichment (6-mer frequency, TF over GST control)",
ACACTG,"1.08 fold enrichment (6-mer frequency, TF over GST control)","1.13 fold enrichment (6-mer frequency, TF over GST control)","1.13 fold enrichment (6-mer frequency, TF over GST control)","1.07 fold enrichment (6-mer frequency, TF over GST control)","1.09 fold enrichment (6-mer frequency, TF over GST control)","1.07 fold enrichment (6-mer frequency, TF over GST control)","1.04 fold enrichment (6-mer frequency, TF over GST control)","1.04 fold enrichment (6-mer frequency, TF over GST control)","1.01 fold enrichment (6-mer frequency, TF over GST control)","1.07 fold enrichment (6-mer frequency, TF over GST control)","1.3 fold enrichment (6-mer frequency, TF over GST control)","1.03 fold enrichment (6-mer frequency, TF over GST control)","1.14 fold enrichment (6-mer frequency, TF over GST control)","1.04 fold enrichment (6-mer frequency, TF over GST control)","1.15 fold enrichment (6-mer frequency, TF over GST control)","1.11 fold enrichment (6-mer frequency, TF over GST control)"
